Compound activity as filed in PubChem.
Algae TAG accum: algal TAG accumulation induction | Chlamydomonas reinhardtii TAG, Nile Red fluorescence, 72 h | calls only at 10 µM (by protocol) | 44,000 tested, 0.84% active | AID 1159537; call rule not given here;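 also: hits raise Nile Red signal meaning more stored TAG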
An asterisk follows results filed as active; i = inactive; + = active, no number. The full list was thinned out, with hits kept by preference.

SMILES	Algae TAG accum
C=CCn1c(=O)c(C(=O)Nc2ccc(Cl)cc2OC)c(O)c2ccccc21	i
NC(=O)C1CCN(CC2CC3C=CC2C3)CC1 (configuration not stated)	i
O=C(COc1ccc([N+](=O)[O-])cc1)c1ccc(F)cc1	i
COc1ccc(CN2CCN(c3ncnc4sc5c(c34)CCCC5)CC2)cc1	+
CC(C)CN1CCC(C(=O)N2CCN(c3ccccc3F)CC2)CC1	i
c1ccc(CN2CCC(NC3C4CC5CC(C4)CC3C5)CC2)cc1 (configuration not stated)	i
O=C(CN1C(=O)C2C3C=CC(C3)C2C1=O)Nc1ccc([N+](=O)[O-])cc1 (configuration not stated)	i
Fc1ccccc1CSc1nc2ncccc2[nH]1	i
OCC1CCCN(CC2CCCCC2)C1 (configuration not stated)	i
CCOc1ccc(C(=O)Nc2c(C)cccc2C)cc1Cl	i
COc1cccc(CN2CCN(C(=O)c3cc(OC)c(OC)c(OC)c3)CC2)c1OC	+
Cc1nnc(N2C(=O)C(O)=C(C(=O)c3ccco3)C2c2ccc(Cl)cc2)s1 (configuration not stated)	i
CCc1nc(NN)c2c3c(sc2n1)CCC3	i
COc1cc(CN2CCOCC2)ccc1O	i
O=C(Nc1cccc([N+](=O)[O-])c1)c1ccccc1Cl	i
COc1ccc(/C=C(\C#N)c2nc(-c3ccc(OC)cc3)cs2)cc1	i
CCOc1ccccc1C(=O)NC1CCC(NC(=O)c2ccccc2OCC)CC1 (configuration not stated)	i
C1=CC2CC1CC2CN1CCN(C2CCC(c3ccccc3)CC2)CC1 (configuration not stated)	+
O=C(Nc1cccnc1)c1ccc(-c2ccc(Cl)cc2)o1	i
O=C(Nc1ccc2nc(-c3ccccn3)c(-c3ccccn3)nc2c1)N1CCCC1	i
O=[N+]([O-])c1ccc(OCCCCN2CCOCC2)cc1	+
CC1CCCCN1C(=O)c1cc(-c2ccccc2)nc2ccccc12 (configuration not stated)	i
Cc1ccc(OCCCCN2CCCC2)c(C)c1	+
CCN(CC)c1ccc(CN2CCSCC2)cc1	i
Cc1ccc(CN2CCC(C(=O)N(CCO)Cc3ccccc3)CC2)cc1	i
SMILES	Algae TAG accum
COc1ccccc1OC(C)C(=O)Nc1ccc([N+](=O)[O-])cc1C (configuration not stated)	i
COc1ccc(C(=O)NC2CCCCCC2)cc1OC	i
CCS(=O)(=O)N1CCN(CC2CC3C=CC2C3)CC1 (configuration not stated)	i
COc1ccc(OCCCCN2CCCCC2)cc1	i
Cc1ccc(C(=O)Nc2ccc(NC(=O)c3ccco3)c(Cl)c2)cc1C	i
Clc1ccc(OCCOCCN2CCOCC2)cc1Cl	i
O=C(Nc1cccc(NC(=O)c2ccccc2Cl)c1)c1ccc([N+](=O)[O-])cc1	i
Cc1ccc(NC(=O)c2cc([N+](=O)[O-])ccc2N2CCOCC2)cc1	i
CN(CCc1ccccc1)C1CCN(Cc2ccccc2)CC1	+
CCOC(CC)CNc1c([N+](=O)[O-])c(=O)n(C)c2ccccc12 (configuration not stated)	i
O=S(=O)(c1ccc(F)cc1)N1CCCC1	i
CCN(CC)CCN1C(=O)C(=O)C(=C(O)c2ccccc2)C1c1ccccc1F (configuration not stated)	i
NC(=O)C1CCN(CC2CC=CCC2)CC1 (configuration not stated)	i
COc1ccc(Cl)cc1NC(=O)CCCOc1ccccc1	i
COc1ccccc1N1CCN(C2CCC(C)CC2)CC1 (configuration not stated)	i
CSc1ccc(/C=C/C(=O)c2cccc(NC(=O)c3ccco3)c2)cc1	i
CCc1ccc(CN2CCSCC2)cc1	i
COc1ccc(CNCc2ccc(C)cc2)c(OC)c1	+
COc1cccc(C=O)c1OCc1ccc(Cl)cc1Cl	i
COc1ccccc1N1CCN(C2CCN(CC3CC4C=CC3C4)CC2)CC1 (configuration not stated)	+
COc1ccc(Cl)cc1S(=O)(=O)NCc1cccnc1	i
OC(CNCCc1ccccc1)c1ccccc1 (configuration not stated)	+
COc1ccc(C(=O)N2CCC(C(=O)Nc3ccc(F)c(Cl)c3)CC2)cc1	i
c1coc(CN2CCN(C3CCCCCC3)CC2)c1	+
COc1cc(-c2ccc(NC(=O)c3ccco3)c(OC)c2)ccc1NC(=O)c1ccco1	+
SMILES	Algae TAG accum
CCN(CCN(C)C)Cc1ccc(Br)cc1	i
c1ccc(CN2CCC(N3CCN(Cc4ccccn4)CC3)CC2)cc1	i
O=S(=O)(c1ccc(F)cc1)c1ccc(F)cc1	i
Nc1ccc(Br)cc1C(O)c1ccc(Cl)cc1 (configuration not stated)	i
COc1ccc(/C=C(/NC(=O)c2ccco2)C(=O)Nc2ccccc2)cc1	i
Cc1cccc(Cn2c(C(C)O)nc3ccccc32)c1 (configuration not stated)	i
O=[N+]([O-])c1ccc(N2CCN(Cc3ccccc3)CC2)nc1	i
COc1ccc(NC(=O)c2ccc(C(=O)c3ccccc3)cc2)cc1	i
CCC1CCCCN1C(=O)c1cccc([N+](=O)[O-])c1C (configuration not stated)	i
O=C(Nc1ccc(N2CCN(C(=O)c3ccccc3)CC2)cc1)c1ccc(Cl)cc1Cl	+
COc1ccc(NC(=O)c2cc(I)ccc2Cl)cc1	i
CCC1CCCCN1C(=O)c1ccc(Cl)cc1[N+](=O)[O-] (configuration not stated)	+
Cc1ccc(CN2CCC(C(=O)N3CCN(c4ccccc4F)CC3)CC2)cc1	i
O=C(Nc1cc(Cl)cc(Cl)c1)c1c(F)c(F)c(F)c(F)c1F	i
CCOc1ccc(Nc2cc(C)nc(N3CCOCC3)n2)cc1	i
COc1ccc(CNCc2ccc(OC)cc2)cc1	i
COc1nonc1OC(C)CNc1ccc([N+](=O)[O-])cc1Cl (configuration not stated)	i
COc1ccccc1CC(=O)Nc1cccc([N+](=O)[O-])c1	i
COc1ccc(C(=O)c2ccc(N3CCN(C)CC3)c([N+](=O)[O-])c2)cc1	+
COc1ccccc1N1CCN(S(=O)(=O)c2ccc(Br)cc2C)CC1	i
Cc1cc(Oc2ccc([N+](=O)[O-])cc2)nc(NCc2ccccc2)n1	i
COc1ccc(C(=O)Nc2ccc(C(C)C)cc2)cc1[N+](=O)[O-]	i
c1ccc(N2CCN(c3ncnc4sc5c(c34)CCC5)CC2)cc1	i
Brc1ccccc1OCCCN1CCOCC1	i
COCCNC(=O)c1oc2ccccc2c1C	i
CCC(C)c1ccccc1OCCOCCN1CCCC1 (configuration not stated)	i
CN1CCN(c2nc(N3CCOCC3)c3ccccc3n2)CC1	i
CCC(C)c1ccc(OCCCN2CCN(C)CC2)cc1 (configuration not stated)	+
Cc1ccc(CN2CCC(C(=O)N3CCN(c4cccc(C)c4C)CC3)CC2)o1	i
